From PubChem
HTT cytoprotect – cytoprotection in Huntington HTT-Q103 PC12 cell model | AID 1471 | hit rate 0.14% among 230,000 | Potency, µM (doses to about 56.4 µM), for the others: cytoprotection (ATP increase), usual class: activators | PC12 HTT-Q103 induced, cytoprotection, ATP luminescence, 40 h; also: potency is read from the fitted curve at half-maximal effect; % of control where 0% means no effect; nearly all actives have a fitted effect of over 45% in size
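Quantitative HTS on tebufenozide-induced (100 nM) PC12 cells expressing HTTQ103 exon 1–GFP; compounds tested as a concentration series; survival measured via cellular ATP.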
HttQ103 aggreg – mutant huntingtin aggregation inhibition; PC12 HttQ103-GFP aggregates, Acumen cytometry, 40 h; Potency, µM (series often up to 46.1 µM), without a hit: at the highest dose activity change, negative = inhibition, actives largely listed as inhibitors; hit rate 1.1% among 220,000; AID 1688; also: potency is read from the fitted curve at half-maximal effect; % is scaled to controls: 0 for no effect and ±100 for the full control effect; nearly all actives have a fitted effect of over 60% in size
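Multiplexed with ATP-based cell death, this channel scores GFP aggregates in PC12 cells expressing inducible HTTex1-Q103-GFP. Induction used 100 nM tebufenozide; compounds were tested in concentration series.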
IMPase Li inh – IMPase inhibition in cells with lithium potentiation. CHO-M1 cells, IP1 TR-FRET (IP-One), carbachol + lithium. Potency, µM (highest dose often 59.4 µM), for the others: top-dose activity, negative = IMPase inhibition, usual class: inhibitors. hit rate 0.35% among 210,000. AID 1457;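 also: IP1 builds up when IMPase is blocked and the TR-FRET signal falls; potency is read from the fitted curve at half-maximal effect; plate controls were basal vehicle for no effect and high inhibitor control for full effect; nearly all actives have a fitted effect of over 50% in size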
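Concentration–response in CHO-M1 cells, lithium-potentiated; 30 min at 37C. IP1 detected by competitive TR-FRET after 10 min lysis at RT. Hill-fitted AC50.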
IMPase inh – IMPase inhibition in cells | P97697 | CHO-M1 cells, IP1 accumulation, HTRF TR-FRET ratio | inhibition (IP1 accumulation), % at 46.1 µM | 120,000 tested, under 10 active | AID 901; active = well fitted curve in the direction sought with a large enough effect in the signal ratio, not every such curve was filed as active; inconclusive = small, poorly fitted or top-dose-only effect, or a change in a side signal; inactive = no such curve, though single readings can be large or run the other way; the % refers to the signal ratio;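 also: cells stimulated with carbachol in lithium chloride buffer; plate controls were DMSO basal wells for no effect and reference inhibitor wells for full effect; higher means more IMPase inhibition seen as more IP1 and lower FRET ratio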
Target sequence (P97697 whole entry, looked up): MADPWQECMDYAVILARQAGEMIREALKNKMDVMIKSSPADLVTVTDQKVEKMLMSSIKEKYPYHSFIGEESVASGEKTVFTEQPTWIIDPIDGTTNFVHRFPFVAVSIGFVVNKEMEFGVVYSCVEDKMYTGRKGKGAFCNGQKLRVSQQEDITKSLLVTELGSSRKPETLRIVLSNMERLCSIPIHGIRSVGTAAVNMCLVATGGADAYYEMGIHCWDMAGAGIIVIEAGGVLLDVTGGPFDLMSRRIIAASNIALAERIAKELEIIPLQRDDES
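Carbachol-driven Gq signalling in CHO-M1 cells (2000/well) generates IP1. Compounds that block IMPase raise IP1 and so reduce the FRET signal from Eu-anti-IP1 and d2-IP1 after a 10 min room-temperature lysis.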
PNC inhibitor – blocks assembly of the perinucleolar compartment; PC3M PTB-GFP, PNC prevalence imaging, 16 h; active compounds read low; activity change (PNC), negative = inhibition, % at 10 µM; hit rate 3.1% among 140,000; AID 2417;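 active = readout at or below -70, meaning at least 70% loss of cells showing the perinucleolar compartment, a nuclear body marking cancer cells; inconclusive = readout between -30 and a set limit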;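 also: plate controls were DMSO wells for no effect and camptothecin positive control wells for full effect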
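Read-out is percentage of cells bearing a perinucleolar compartment, from automated 20x imaging of fixed, Hoechst-stained PC3M PTB-GFP cells. Cells were seeded 4 h, then exposed 16 h to compound (23 nl of library stock) in duplicate plates.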
NPSR antag – neuropeptide S receptor (human) antagonism, cAMP; Q6W5P4; CHO-NPSR cells, cAMP TR-FRET, antagonist mode; Potency, µM (top dose mostly 38.3 µM), without a hit: top-dose activity change, negative = inhibition, usual class: inhibitors; hit rate 1% among 220,000; also: potency is read from the fitted curve at half-maximal effect; % is scaled to controls: 0 for no effect and ±100 for the full control effect; nearly all actives have a fitted effect of over 50% in size
Target sequence (Q6W5P4 whole entry, looked up): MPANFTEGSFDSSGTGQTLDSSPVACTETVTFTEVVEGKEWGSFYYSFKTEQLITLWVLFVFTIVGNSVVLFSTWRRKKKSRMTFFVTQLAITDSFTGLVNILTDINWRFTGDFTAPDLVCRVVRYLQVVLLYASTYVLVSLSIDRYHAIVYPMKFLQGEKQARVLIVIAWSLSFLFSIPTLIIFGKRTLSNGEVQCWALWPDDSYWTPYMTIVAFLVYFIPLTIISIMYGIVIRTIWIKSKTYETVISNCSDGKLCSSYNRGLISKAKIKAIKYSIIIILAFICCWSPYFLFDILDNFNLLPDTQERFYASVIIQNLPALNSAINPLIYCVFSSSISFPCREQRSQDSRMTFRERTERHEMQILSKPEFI
* hit, by the source's call; [ ] = another dose, or the depositor's remark. An excerpt weighted towards active compounds, which were near 3.4% of everything screened. Unless noted, calls follow the shape of the dose curve; as a rule, active = well fitted curve in the direction sought with a large enough effect; inconclusive = small, poorly fitted or top-dose-only effect, or another doubt; inactive = no such curve, though single readings can be large; an effect the other way counts as inactive or inconclusive.

CCCCCCC(=O)Nc1cc2c(C)cc(=O)oc2cc1C was read as HTT cytoprotect 22%[10 µM], HttQ103 aggreg -3%, IMPase Li inh -11%, IMPase inh 10, PNC inhibitor -119* and NPSR antag -6%[46.1 µM].
For O=C(N/N=C/c1sc2ccccc2c1O)c1ccccc1 the results were HTT cytoprotect -79%[10 µM], HttQ103 aggreg 3.2µM*, IMPase Li inh 24%, IMPase inh 14, PNC inhibitor inconclusive and NPSR antag -48%.
`COc1ccc(-c2nc3ccccc3c(=O)n2CCOc2ccc(C)cc2C)cc1` gave HTT cytoprotect 10%[10 µM], HttQ103 aggreg -6%, IMPase Li inh 6%, IMPase inh -6, PNC inhibitor -12 and NPSR antag -8%.
For CCN(CC)S(=O)(=O)c1ccc(C)c(NC(=O)CSc2nc3ccccc3[nH]2)c1 the results were HTT cytoprotect -2%[10 µM], HttQ103 aggreg 3%, IMPase Li inh 9%, PNC inhibitor -92* and NPSR antag -17%.
Screening O=C(COc1ccccc1)NNC1=NS(=O)(=O)c2ccccc21 returned HTT cytoprotect -67%, HttQ103 aggreg -4%, IMPase Li inh 14% and NPSR antag 4%.
Screening N#CC(C#N)=C1C=C2C=C(N3CCCCCC3)CCC2CC1 (stereo not drawn) returned HTT cytoprotect -1%[10 µM], HttQ103 aggreg 0.71µM*, IMPase Li inh 23%, PNC inhibitor -134* and NPSR antag -29%.
`CCOC(=O)c1cnc2c(ccc3ccccc32)c1Nc1ccc(C(C)=O)cc1` gave IMPase inh 6.
For CCCCn1c(/N=C/c2ccccc2NS(=O)(=O)c2ccc(C)cc2)nc2ccccc21 the results were HTT cytoprotect -21%[10 µM], HttQ103 aggreg -11%, IMPase Li inh 16%, IMPase inh -10, PNC inhibitor inconclusive and NPSR antag -11%.
`O=C(Cn1cc(C(F)(F)F)ccc1=O)Nc1ccccc1` gave HTT cytoprotect -6%[10 µM], HttQ103 aggreg 5%[9.22 µM] and NPSR antag -5%[7.67 µM].
`CCOC(=O)c1cccc(NC(=O)CCS(=O)(=O)c2cccs2)c1` gave HTT cytoprotect 7%, HttQ103 aggreg 12%, IMPase Li inh -11%[38.3 µM], IMPase inh 2, PNC inhibitor 44 and NPSR antag -4%[46.1 µM].
`CCCNC(=O)c1ccc(N(Cc2ccccc2)S(C)(=O)=O)cc1` gave HTT cytoprotect 9%, HttQ103 aggreg 20%, IMPase Li inh 2%[38.3 µM], IMPase inh -2, PNC inhibitor -112* and NPSR antag -8%[46.1 µM].
Screening CCOC(=O)c1c(-c2cccs2)csc1NC(C)=O returned HTT cytoprotect 3%[1.9 µM], HttQ103 aggreg -14%, IMPase Li inh 24%, IMPase inh -2, PNC inhibitor -26 and NPSR antag 23%[46.1 µM].
Screening Cc1cccc(CN2CCN([C@@H](c3ccccc3)c3ccc(Cl)cc3)CC2)c1 returned HTT cytoprotect -33%[17.1 µM], HttQ103 aggreg 21%[20.6 µM], IMPase Li inh 2% and IMPase inh 7[20.6 µM].
CCN(CC)C(=O)c1sc(NC(=O)c2ccc(C)c([N+](=O)[O-])c2)c(C#N)c1C was read as HTT cytoprotect -45%, HttQ103 aggreg 13µM*, IMPase Li inh 6%[38.3 µM], IMPase inh 4, PNC inhibitor inconclusive and NPSR antag 0%[46.1 µM].
Cn1c(=O)n(C)c2cc(NS(=O)(=O)c3ccc4c(c3)CCCC4)ccc21 was read as HTT cytoprotect -12%[0.074 µM], HttQ103 aggreg 2.8µM*, IMPase Li inh 40%[38.3 µM], IMPase inh 1, PNC inhibitor -23 and NPSR antag -23%[46.1 µM].
Screening CCOC(=O)c1ccc(NC(=O)Cn2ncc(Cl)c(Cl)c2=O)cc1 returned HttQ103 aggreg inconclusive, IMPase Li inh -5%, PNC inhibitor 15 and NPSR antag 10µM*.
`CS(=O)(=O)c1ncc(Cl)c(C(=O)Nc2ccc(N3CCOCC3)cc2)n1` gave HTT cytoprotect -22%[10 µM], HttQ103 aggreg 11µM*, IMPase Li inh 42%[38.3 µM], IMPase inh 7, PNC inhibitor -8 and NPSR antag inconclusive.
For Cc1ccccc1Oc1ncnc(N)c1[N+](=O)[O-] the results were HTT cytoprotect 2%, HttQ103 aggreg 8%, IMPase Li inh -13% and NPSR antag 21%.
`CCN(CC)P(=O)(Nc1ccccc1Br)c1ccc(N(C)C)cc1NC(=O)c1ccco1` (stereo not drawn) gave HTT cytoprotect 6%, HttQ103 aggreg -24%, IMPase Li inh 3% and NPSR antag 7.9µM*.
`CCOc1ccc2cc(C#N)c(SCC(=O)N3CCOCC3)nc2c1` gave HTT cytoprotect 2%[10 µM], HttQ103 aggreg 0%, IMPase Li inh 2.8µM*, IMPase inh -20, PNC inhibitor inconclusive and NPSR antag -1%[46.1 µM].
Screening Cc1ccc(NNC(=O)C(=O)N2CCCCC2)cc1 returned HTT cytoprotect -16%[1.9 µM], HttQ103 aggreg -7%, IMPase Li inh -1%, IMPase inh 8, PNC inhibitor -90* and NPSR antag 10%.
`CCOC(=O)C(=O)N1CCN(c2ccccc2OC)CC1` gave HTT cytoprotect -18%, HttQ103 aggreg 18%, IMPase Li inh -10% and NPSR antag 20%.
Cc1ccc(C(=O)C(C)OC(=O)c2ccccc2[N+](=O)[O-])cc1 (stereo not drawn) was read as HttQ103 aggreg 14%, IMPase Li inh -2%, PNC inhibitor inconclusive and NPSR antag -1%.
For Cc1cc(N/N=C/c2ccc(Cl)cc2)nc(NCc2ccccc2)n1 the results were HttQ103 aggreg 13µM*, IMPase Li inh 12%, IMPase inh 10, PNC inhibitor 5 and NPSR antag 1%.
`CCc1nn2c(=O)c(S(=O)(=O)Nc3ccc(C)cc3C)c(C)nc2s1` gave IMPase inh 6.
Cc1cccc(N2CCN(C(=O)CSCc3c(C)noc3C)CC2)c1C was read as HTT cytoprotect -14%[10 µM], HttQ103 aggreg 7.1µM*, IMPase Li inh 9%[38.3 µM], IMPase inh 6, PNC inhibitor 20 and NPSR antag -20%[46.1 µM].
O=C(NCCC1=CCCCC1)c1coc(=O)c(Br)c1 was read as HTT cytoprotect -35%, HttQ103 aggreg inconclusive, IMPase Li inh 28µM*, IMPase inh -9, PNC inhibitor -7 and NPSR antag 0%[46.1 µM].
COC(=O)C/C=C\[C@@H](C)[C@@H](/C=N\OC[C@@H](O)[C@H]1O[C@H]2OC(C)(C)O[C@H]2[C@@H]1O)NS(=O)(=O)c1ccc(C)cc1 was read as HTT cytoprotect -3%[10 µM].
